The values below come from PMC5540273 (PLoS ONE, 2017).

Among the test systems are AURKC; AXL; BLK; BMPR1A; BMPR1B; BMPR2; BMX; BRAF; BRSK1; BRSK2; BTK; BUB1; CAMK1B; CAMK1D; CAMK1G; CAMK1; CAMK2A; CAMK2B.
What all share (conditions): concentration: 1 μM, replicates: in singlicate; n = 1
For a further assay, the system named is T1, BIKE.
T1 construct: gene BMP2K

The next assay relates to T2, BRK.
T2 construct: gene PTK6
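Also: KINOMEscan kinase panel screen.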

In the case of `COc1ccc(NC(=O)Nc2ccc(C)c(-c3ccc(C(=O)Nc4ccncc4)cc3)c2)cc1` [GSK1398475], the “%Inh” value worked out at 0% in the assay with AURKC; 0% in the assay with AXL; 0% in the assay on BIKE; 28% in the assay on BLK; 0% in the assay on BMPR1A; 0% in the assay on BMPR1B. In addition, the “%Inh” value in the assay with BMPR2 is on record as 0%; in the assay on BMX, 14%; in the assay with BRAF, 0%; in the assay on BRK it was 32%; in the assay on BRSK1 it was 0%; in the assay on BRSK2, 0%. Further, the “%Inh” value with BTK was 0%; with BUB1, 28%; in the assay with CAMK1B it was 1%; in the assay on CAMK1D it was 3%; with CAMK1G, 0%; with CAMK1 it was 4%. Moreover, the “%Inh” value in the assay with CAMK2A and with CAMK2B was 0% in each case.

Consider `Cl.O=S(=O)(c1cccc(F)c1)c1ccc(Nc2ncnc3cc(Br)sc23)cc1Cl` [GSK306886], for which the “%Inh” value in the assay with AURKC was 0%; with AXL, 0%; in the assay with BIKE, 0%; with BLK it was 10%; in the assay with BMPR1A, 0%; in the assay with BMPR1B, 0%. Moreover, the “%Inh” value in the assay on BMPR2 was 0%; with BMX, 15%; with BRAF it was 0%; with BRK, 0%; in the assay on BRSK1 it was 0%; in the assay with BRSK2, 0%. In addition, the “%Inh” value in the assay with BTK is listed as 0%; in the assay with BUB1, 0%; in the assay with CAMK1B, 38%; in the assay with CAMK1D, 10%; in the assay with CAMK1G it was 0%; in the assay with CAMK1, 2%. Besides, the “%Inh” value in the assay with CAMK2A and in the assay on CAMK2B was 0% in each case.

Take `Cl.Cl.c1ccc(-c2cc3ccncc3cc2OC2CCNCC2)cc1` [GSK1122999]: the “%Inh” value was found to be 28% in the assay with AURKC; 27% with AXL; 27% with BIKE; 41% with BLK; 0% in the assay on BMPR1A; 0% in the assay with BMPR1B. Besides, the “%Inh” value is on record as 0% with BMPR2; 17% with BMX; 0% with BRAF; 8% in the assay with BRK; 17% in the assay on BRSK1; 6% with BRSK2. In addition, the “%Inh” value turned out to be 0% in the assay with BTK; 0% in the assay on BUB1; 0% in the assay with CAMK1B; 20% with CAMK1D; 29% in the assay with CAMK1G; 3% with CAMK1. The “%Inh” value with CAMK2A and in the assay on CAMK2B was 0% in each case.

As for `COc1cc2c(Nc3cccc(NC(=O)c4ccccc4)c3)ncnc2cc1OCCCN1CCOCC1` [GSK223810], the “%Inh” value came out at 51% with AURKC; 42% in the assay with AXL; 42% in the assay on BIKE; 58% in the assay with BLK; 9% in the assay on BMPR1A; 0% in the assay on BMPR1B. The “%Inh” value was 0% with BMPR2; 33% in the assay with BMX; 34% in the assay with BRAF; 18% with BRK; 0% with BRSK1; 10% in the assay with BRSK2. The “%Inh” value in the assay on BTK was 0%; in the assay with BUB1, 31%; in the assay with CAMK1B, 37%; in the assay with CAMK1D it was 18%; in the assay on CAMK1G, 0%; in the assay with CAMK1, 32%. Moreover, the “%Inh” value with CAMK2A and in the assay on CAMK2B was 0% throughout.

Take `FC(F)(F)c1ccc(-c2nn3ncccc3c2-c2ccnc(Nc3cccc(C(F)(F)F)c3)n2)cc1` [GW828205]: the “%Inh” value in the assay with AURKC is 12%; in the assay with AXL it was 0%; in the assay on BIKE, 1%; in the assay with BLK, 1%; in the assay with BMPR1A, 0%; with BMPR1B it was 0%. Moreover, the “%Inh” value in the assay on BMPR2, in the assay on BMX, with BRAF, in the assay on BRK, in the assay on BRSK1 and in the assay on BRSK2 was 0% throughout. Besides, the “%Inh” value is on record as 49% in the assay with BTK; 0% in the assay with BUB1; 0% in the assay on CAMK1B; 18% in the assay with CAMK1D; 0% in the assay on CAMK1G; 11% in the assay on CAMK1. Further, the “%Inh” value in the assay with CAMK2A and with CAMK2B was 0% throughout.

Consider `COc1ccc(Nc2nccc(N3CCC(NC(=O)Nc4ccc5c(c4)OCO5)C3)n2)cc1` (centres unmarked) [GSK1379745], for which the “%Inh” value is listed as 43% in the assay on AURKC; 22% in the assay on AXL; 33% in the assay with BIKE; 25% with BLK; 13% in the assay with BMPR1A; 0% with BMPR1B. The “%Inh” value came to 23% with BMPR2; 13% with BMX; 2% in the assay with BRAF; 10% with BRK; 0% with BRSK1; 2% with BRSK2. Besides, the “%Inh” value is given as 32% in the assay with BTK; 33% in the assay on BUB1; 0% with CAMK1B; 8% in the assay on CAMK1D; 4% in the assay with CAMK1G; 8% in the assay with CAMK1. In addition, the entries for the “%Inh” value with CAMK2A and in the assay with CAMK2B were 0% and 1%, respectively.

Take `Cc1ccc(O)cc1Nc1cc(C(F)(F)F)nc2ccc(-c3ccncc3)cc12` [GW630823]: the “%Inh” value in the assay with AURKC came out at 5%; with AXL, 0%; in the assay on BIKE, 7%; in the assay with BLK it was 12%; with BMPR1A it was 0%; in the assay on BMPR1B, 0%. The “%Inh” value in the assay with BMPR2 is 0%; with BMX it was 17%; in the assay on BRAF, 0%; in the assay on BRK it was 11%; with BRSK1 it was 3%; in the assay with BRSK2, 0%. The “%Inh” value with BTK stood at 0%; in the assay on BUB1, 0%; with CAMK1B it was 0%; in the assay on CAMK1D, 14%; in the assay with CAMK1G, 1%; in the assay on CAMK1, 8%. For the same molecule, the “%Inh” value is 20% with CAMK2A and 2% in the assay with CAMK2B.

On to `CC(C)N1CCC(n2cnc(-c3ccc(F)cc3)c2-c2ccnc(N)n2)CC1` [SB-223132], for which the “%Inh” value in the assay on AURKC is 51%; in the assay on AXL, 5%; in the assay on BIKE, 32%; with BLK, 2%; in the assay on BMPR1A, 10%; in the assay with BMPR1B, 0%. In addition, the “%Inh” value came out at 0% with BMPR2; 9% in the assay with BMX; 0% with BRAF; 5% in the assay with BRK; 0% with BRSK1; 0% in the assay with BRSK2. Moreover, the “%Inh” value in the assay with BTK was 13%; in the assay with BUB1, 15%; in the assay with CAMK1B it was 0%; with CAMK1D it was 0%; in the assay on CAMK1G, 0%; in the assay on CAMK1, 0%. Also, the “%Inh” value in the assay with CAMK2A came to 4%; with CAMK2B it was 0%.

Consider `CC(C)(C)OC(=O)NC1CCCN(c2cc(-c3ccc4c(N)n[nH]c4c3)nc(N)n2)C1` (centres unmarked) [GSK2286096], for which the “%Inh” value in the assay with AURKC was found to be 53%; in the assay with AXL, 5%; with BIKE, 10%; in the assay with BLK, 0%; in the assay with BMPR1A, 0%; with BMPR1B it was 0%. The “%Inh” value came out at 0% in the assay on BMPR2; 8% with BMX; 16% with BRAF; 13% in the assay with BRK; 0% in the assay on BRSK1; 0% with BRSK2. Also, the “%Inh” value in the assay on BTK was found to be 0%; in the assay with BUB1, 0%; with CAMK1B, 25%; in the assay with CAMK1D, 21%; with CAMK1G it was 11%; in the assay on CAMK1 it was 16%. Besides, the “%Inh” value in the assay with CAMK2A and in the assay with CAMK2B was 0% in each case.

Turning to `c1ccc(-c2ccc3c(-c4ccnc(Nc5ccc6c(c5)OCCO6)n4)cnn3n2)cc1` [GW818941], the “%Inh” value was determined as 26% with AURKC; 11% in the assay with AXL; 27% in the assay on BIKE; 12% with BLK; 0% in the assay on BMPR1A; 0% in the assay on BMPR1B. The “%Inh” value in the assay with BMPR2 stood at 12%; with BMX, 8%; in the assay on BRAF, 0%; in the assay with BRK it was 9%; in the assay on BRSK1 it was 0%; with BRSK2 it was 0%. Further, the “%Inh” value is recorded as 14% in the assay on BTK; 28% in the assay with BUB1; 12% in the assay with CAMK1B; 8% in the assay on CAMK1D; 0% in the assay on CAMK1G; 29% with CAMK1. In addition, the “%Inh” value with CAMK2A is 0%; in the assay on CAMK2B, 5%.
